Screening data deposited in PubChem by National Center for Advancing Translational Sciences (NCATS).
GLP1R inv ag: qHTS of GLP-1 Receptor Inverse Agonists (Inhibition Mode) | Glucagon-like peptide 1 receptor (Homo sapiens), P43220 | HEK293 GLP-1R CRE-luciferase, luminescence, 24 h; GLP-1R form is constitutively active | Potency, µM (titrated, usually from 38.3 µM), for the others: at the highest dose activity change, negative = inhibition, actives largely listed as inhibitors | actives 1.6% (n = 410,000); also: potency is read from the fitted curve at half-maximal effect; % is scaled to controls: 0 for no effect and ±100 for the full control effect; nearly all actives have a fitted effect of over 55% in size
Target sequence (P43220 whole entry, looked up): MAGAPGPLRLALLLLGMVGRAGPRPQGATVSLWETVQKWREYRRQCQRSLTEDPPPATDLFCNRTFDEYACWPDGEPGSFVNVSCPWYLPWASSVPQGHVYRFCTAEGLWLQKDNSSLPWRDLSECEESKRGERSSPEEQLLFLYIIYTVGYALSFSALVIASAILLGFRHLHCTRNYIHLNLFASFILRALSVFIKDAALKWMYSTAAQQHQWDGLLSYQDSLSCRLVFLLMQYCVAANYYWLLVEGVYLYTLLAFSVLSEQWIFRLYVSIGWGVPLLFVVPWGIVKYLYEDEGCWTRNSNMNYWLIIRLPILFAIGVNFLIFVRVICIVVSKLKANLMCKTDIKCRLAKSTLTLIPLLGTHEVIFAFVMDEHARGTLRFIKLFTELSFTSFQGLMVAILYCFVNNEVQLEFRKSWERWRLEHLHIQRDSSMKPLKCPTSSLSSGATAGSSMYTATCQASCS
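HEK293 cells stably co-expressing constitutively active GLP-1R and a cAMP-responsive luciferase reporter were seeded in DMEM with 10% Nu serum, given compounds after 12 h, and incubated 24 h at 37 deg C. Luminescence was then read.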
D3 antag: qHTS of D3 Dopamine Receptor Antagonist: qHTS | D3R cells, DiscoveRx beta-arrestin luminescence, antagonist mode; active compounds read low | max response, negative = inhibition, % | actives 2.5% (n = 360,000); in the data active = max response below about -50%; inconclusive = no clear call, values can overlap the other calls; also: % is scaled to controls: 0 for no effect and ±100 for the full control effect
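Cells plated overnight at 1500 cells/well, then exposed to library compounds with dopamine controls for 90 minutes at 37 degrees C. DiscoveRx reagent added for 30–60 minutes at room temperature; luminescence read, quantitative HTS format.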
D3 ag: qHTS of D3 Dopamine Receptor Agonist: qHTS; max activation, %; AID 652048, 2013; D3R DiscoveRx beta-arrestin cells, luminescence, 90 min; actives 0.58% (n = 410,000); D(3) dopamine receptor (Homo sapiens), P35462; in the data active = max activation above about 30%; also: 0% is about no effect
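Agonist mode: compounds and dopamine controls were applied to plated cells for 90 min at 37 degrees C after an overnight attachment at 1500 cells/well. Luminescent read-out followed 30 - 60 minutes at room temperature with DiscoveRx detection reagent.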
GLP1R ag: qHTS of GLP-1 Receptor Agonists. Glucagon-like peptide 1 receptor (Homo sapiens), P43220. HEK293 GLP-1R CRE-luciferase, luminescence, 4-6 h; cells express a hypersensitive GLP-1R form. Potency, µM (series often up to 45.6 µM), inactives show at the top dose activation, actives largely listed as activators. actives 0.007% (n = 380,000); also: potency is read from the fitted curve at half-maximal effect; % of control where 0% means no effect
Starred values were filed as active, the others as inactive; ? = inconclusive; nt = no result given. Most compounds without a hit are left out; they make up all but 4.3% or so of the library. Unless noted, calls follow the shape of the dose curve; as a rule, active = well fitted curve in the direction sought with a large enough effect; inconclusive = small, poorly fitted or top-dose-only effect, or another doubt; inactive = no such curve, though single readings can be large; an effect the other way counts as inactive or inconclusive.

SMILES	GLP1R inv ag	D3 antag	D3 ag	GLP1R ag
Cc1ccc(Nc2cc(C)nn2-c2nc(C)cc(=O)[nH]2)cc1	?	-66.8*	0.3	14.5%
OC(COc1ccccc1F)CN1CCC(Cc2ccccc2)CC1 (centres undefined)	?	-81.4*	-25.1	3.7%
O=C(CSc1nc2ccccc2nc1Cc1ccccc1)N1CCc2ccccc21	9.9%	nt	-3.2	0.7%
Cc1c(CN(C)CCc2ccccc2)c(=O)n(-c2ccccc2)n1C	4.8%	-76.8*	-29.1	0.1%
Oc1c(C(c2ccccc2)N2CCC3(CC2)OCCO3)sc2nc(-c3ccco3)nn12 (centres undefined)	-2.9%	nt	1.9	nt
Cc1cc(C)n2c(Nc3c(C)cccc3C)c(-c3ccccn3)nc2n1	-29.5%	-69.7*	-12.0	-4.8%
COc1ccc(C(CNC(=O)C(C)Oc2ccc(Br)cc2)N2CCCC2)cc1 (centres undefined)	?	-81.2*	-23.3	16.4%
CCOc1cc2sc(N3CCC(C(=O)Nc4ccc(C(C)C)cc4)CC3)nc2cc1Br	53.4%	nt	-3.7	nt
COc1cccc(CC(=O)Nc2ccc3nc(Nc4cccc(C(F)(F)F)c4)cc(C)c3c2)c1	?	nt	2.8	-8.3%
CCCC(=O)Nc1nnc(SCC)s1	1.9%	38.0	-2.8	0.5%
COc1ccccc1C(=O)NC(CCSC)C(=O)NCC(c1ccco1)N(C)C (centres undefined)	1.0%	-67.1*	-5.6	-7.8%
O=C(Nc1ccc2c(c1)OCCO2)N1CCN(c2ccccc2)CC1	0.0%	-51.9*	-1.6	7.7%
Cc1nc2ncnn2c(C)c1Cc1ccccc1Cl	5.7%	-82.3*	4.6	2.3%
O=C(C1CCN(S(=O)(=O)c2cccc3cccnc23)CC1)N1CCc2ccccc21	-27.3%	-52.6*	1.3	6.4%
Cc1cccc(/C=C2\Sc3ccc(C(=O)NCC4CCCO4)cc3N(C)C2=O)c1 (centres undefined)	12.6µM*	0.1	-2.4	-3.4%
Cc1oc(-c2ccc(Cl)cc2)nc1CN1CCC(C(=O)N2CCN(Cc3ccccc3)CC2)CC1	?	-77.3*	-6.2	3.4%
CNC(=O)COC(=O)c1ccccc1C(=O)c1ccc(Cl)c([N+](=O)[O-])c1	?	-61.1*	-0.1	7.4%
O=S(=O)(NCC(c1ccco1)N1CCN(c2ccccc2)CC1)c1ccc(F)cc1 (centres undefined)	4.8%	0.0	-15.9	6.4%
O=C(Cc1ccccc1)Nc1ccccc1N1CCCC1	?	-20.5	-7.4	-2.1%
CC(C)c1ccc(CN2CCN(C(=O)CCl)CC2)cc1	5.62µM*	-22.0	-0.3	-5.0%
COc1cccc(CC2(CO)CCN(Cc3cn(C)nc3C)CC2)c1	-15.3%	1.4	-10.4	-0.2%
Cc1cccc(Cc2c(C)nc3c(C(=O)N4CCN(Cc5ccc6c(c5)OCO6)CC4)cnn3c2C)c1	-8.2%	?	-12.7	2.9%
CCOc1ccc(-c2cc(C(=O)NCCCOC)c3c(-c4ccc(CC)cc4)[nH]nc3n2)cc1	-12.8%	nt	-8.2	nt
Cc1ccc(OCC(=O)NNC(=O)C(C)Sc2ncnc3sc(C)c(C)c23)cc1 (centres undefined)	0.0%	7.2	1.5	4.8%
O=C1NN(c2ccccc2)C(=O)C1=Cc1ccccc1	3.98µM*	-16.8	-0.3	-1.2%
SMILES	GLP1R inv ag	D3 antag	D3 ag	GLP1R ag
Cc1cc(C(=O)COC(=O)c2ccc[nH]c2=O)c(C)n1-c1ccccc1	?	-23.0	9.0	-44.7%
COc1ccc(NC(=O)Cn2ccn(-c3ccc(C)c(C)c3)c(=O)c2=O)cc1Cl	-0.9%	nt	4.0	nt
c1ccc(COc2ccc(OCCCN3CCCC3)cc2)cc1	-1.6%	?	0.2	-11.2%
O=C(NCC(=O)N(c1cccnc1)C(C(=O)NC1CCCC1)c1ccccc1)c1ccco1 (centres undefined)	36.7%	4.2	51.6*	5.1%
NC(=O)CCCCC1CCSS1 (centres undefined)	nt	nt	-14.5	0.7%
CCOC(=O)c1cc(-c2ccccc2)n(-c2cccc(C(=O)Nc3cccc(C(C)=O)c3)c2)c1C	5.62µM*	nt	4.7	nt
COc1ccc(OCc2cc(C(=O)NCCc3ccccc3)no2)c(Cl)c1	4.47µM*	-10.5	3.9	10.0%
COc1ccc(C(=O)C2CCCN(C3Cc4ccccc4C3)C2)c(OC)c1 (centres undefined)	?	?	-28.9	11.2%
CC1CCN(CCC(=O)Nc2ccc(Cl)cc2)CC1	?	-64.4*	-15.3	-0.4%
COc1cccc(OCC(O)CN2CCC(Cc3ccccc3)CC2)c1 (centres undefined)	?	-12.9	-8.5	-5.2%
